From the supplement of paper PMC6897291

How the values were obtained:
RIVA [1] = experiment: growth inhibition by drug plus 177Lu-lilotomab satetraxetan (1 - RLU/untreated control) (fraction); higher = stronger inhibition; conditions: 177Lu-lilotomab satetraxetan 0.5 ug/ml
Summary of the method: (§1)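 Compound doses on the pre-printed Selleck Cambridge Cancer Compound library plates were 10/100 nM for RIVA cells and 10/1,000 nM for U-2932 cells, seeded at 3,000 cells/well. Before seeding, cells were washed after 18 h with or without a radiolabelled anti-CD37 antibody conjugate (~600 MBq/mg; 0.5 µg/ml RIVA, 1 µg/ml U-2932). Growth inhibition was derived from RealTime-Glo luminescence relative to untreated no-drug control wells. Readings were taken daily starting on day 3, each after 1 h at 37°C, and each well's RLU was divided by the mean of 48 such wells per plate and subtracted from 1.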

U-2932 [2] = experiment: growth inhibition by drug alone (1 - RLU/untreated control) (fraction); higher = stronger inhibition; conditions: 177Lu-lilotomab satetraxetan 0 ug/ml
Summary of the method: as §1

RIVA [3] = experiment: as above; conditions: 177Lu-lilotomab satetraxetan 0 ug/ml
Summary of the method: as §1

U-2932 [4] = experiment: growth inhibition by drug plus 177Lu-lilotomab satetraxetan (1 - RLU/untreated control) (fraction); higher = stronger inhibition; conditions: 177Lu-lilotomab satetraxetan 1 ug/ml
Summary of the method: as §1

SMILES | growth inhibition by drug plus 177Lu-lilotomab satetraxetan (RIVA [1]; 100 nM, time (day): 5) | growth inhibition by drug plus 177Lu-lilotomab satetraxetan (RIVA [1]; 100 nM, time (day): 6) | growth inhibition by drug alone (U-2932 [2]; 10 nM, time (day): 3) | growth inhibition by drug alone (U-2932 [2]; 10 nM, time (day): 4) | growth inhibition by drug alone (U-2932 [2]; 10 nM, time (day): 5) | growth inhibition by drug alone (U-2932 [2]; 10 nM, time (day): 6) | growth inhibition by drug alone (U-2932 [2]; 1000 nM, time (day): 3) | growth inhibition by drug alone (U-2932 [2]; 1000 nM, time (day): 4) | growth inhibition by drug alone (U-2932 [2]; 1000 nM, time (day): 5) | growth inhibition by drug alone (U-2932 [2]; 1000 nM, time (day): 6) | growth inhibition by drug alone (RIVA [3]; 10 nM, time (day): 3) | growth inhibition by drug alone (RIVA [3]; 10 nM, time (day): 4) | growth inhibition by drug alone (RIVA [3]; 10 nM, time (day): 5) | growth inhibition by drug alone (RIVA [3]; 10 nM, time (day): 6) | growth inhibition by drug alone (RIVA [3]; 100 nM, time (day): 3) | growth inhibition by drug alone (RIVA [3]; 100 nM, time (day): 4) | growth inhibition by drug alone (RIVA [3]; 100 nM, time (day): 5) | growth inhibition by drug alone (RIVA [3]; 100 nM, time (day): 6) | growth inhibition by drug plus 177Lu-lilotomab satetraxetan (U-2932 [4]; 10 nM, time (day): 3) | growth inhibition by drug plus 177Lu-lilotomab satetraxetan (U-2932 [4]; 10 nM, time (day): 4) | growth inhibition by drug plus 177Lu-lilotomab satetraxetan (U-2932 [4]; 10 nM, time (day): 5) | growth inhibition by drug plus 177Lu-lilotomab satetraxetan (U-2932 [4]; 10 nM, time (day): 6) | growth inhibition by drug plus 177Lu-lilotomab satetraxetan (U-2932 [4]; 1000 nM, time (day): 3) | growth inhibition by drug plus 177Lu-lilotomab satetraxetan (U-2932 [4]; 1000 nM, time (day): 4) | growth inhibition by drug plus 177Lu-lilotomab satetraxetan (U-2932 [4]; 1000 nM, time (day): 5) | growth inhibition by drug plus 177Lu-lilotomab satetraxetan (U-2932 [4]; 1000 nM, time (day): 6) | growth inhibition by drug plus 177Lu-lilotomab satetraxetan (RIVA [1]; 10 nM, time (day): 3) | growth inhibition by drug plus 177Lu-lilotomab satetraxetan (RIVA [1]; 10 nM, time (day): 4) | growth inhibition by drug plus 177Lu-lilotomab satetraxetan (RIVA [1]; 10 nM, time (day): 5) | growth inhibition by drug plus 177Lu-lilotomab satetraxetan (RIVA [1]; 10 nM, time (day): 6) | growth inhibition by drug plus 177Lu-lilotomab satetraxetan (RIVA [1]; 100 nM, time (day): 3) | growth inhibition by drug plus 177Lu-lilotomab satetraxetan (RIVA [1]; 100 nM, time (day): 4)
Cc1nc(N)sc1-c1ccnc(Nc2ccc(N3CCOCC3)cc2)n1 | 0.498 | 0.487 | – | – | – | – | – | – | – | – | – | – | – | – | – | – | – | – | – | – | – | – | – | – | – | – | – | – | – | – | – | –
C=CC(=O)N1CCC[C@@H](n2nc(-c3ccc(Oc4ccccc4)cc3)c3c(N)ncnc32)C1 | – | – | 0.341 | 0.519 | 0.583 | 0.634 | 0.502 | 0.623 | 0.729 | 0.832 | 0.676 | 0.716 | 0.705 | 0.642 | 0.897 | 0.908 | 0.915 | 0.923 | 0.46 | 0.56 | 0.568 | 0.6 | 0.639 | 0.723 | 0.791 | 0.845 | – | – | – | – | – | –
c1ccc2c(CCNc3ccc(Nc4ccncc4)cc3)c[nH]c2c1 | 0.278 | 0.294 | 0.0584 | 0.057 | 0.0439 | -0.174 | 0.0747 | 0.114 | 0.115 | -0.0134 | -0.0529 | -0.0355 | -0.189 | -0.337 | -0.226 | -0.135 | -0.248 | -0.272 | 0.0442 | 0.058 | 0.101 | 0.125 | 0.0679 | 0.191 | 0.21 | 0.292 | 0.249 | 0.475 | 0.497 | 0.5 | 0.12 | 0.259
O=c1cc(N2CCOCC2)oc2c(-c3cccc4c3sc3ccccc34)cccc12 | 0.523 | 0.529 | 0.114 | 0.0778 | -0.0783 | -0.126 | 0.206 | 0.176 | 0.0314 | -0.00386 | 0.21 | 0.183 | 0.173 | -0.0317 | -0.363 | -0.241 | -0.261 | -0.43 | 0.0719 | 0.131 | 0.166 | 0.2 | 0.312 | 0.318 | 0.34 | 0.421 | 0.597 | 0.621 | 0.62 | 0.635 | 0.447 | 0.499
CCN(CC)CCCC(C)Nc1nc(C)cc(Nc2ccc3nc(C)cc(N)c3c2)n1 (configuration not stated) | 0.548 | 0.545 | 0.0927 | 0.0716 | -0.114 | -0.134 | 0.0662 | 0.0733 | -0.022 | -0.107 | -0.0541 | -0.0225 | -0.0658 | -0.279 | -0.31 | -0.199 | -0.249 | -0.391 | 0.0413 | 0.106 | 0.161 | 0.181 | 0.092 | 0.11 | 0.165 | 0.255 | 0.572 | 0.606 | 0.627 | 0.625 | 0.489 | 0.538
